Experimental data: PubChem BioAssay AID624101 (Broad Institute, 2012)
Hit rate of the full screen: of about 70,000 compounds, about 120 (0.17%) were called active. No stated cut-off is given here; in the data, active means inhibition above about 34%; inconclusive means no clear call, values can overlap the other calls; inactive means below about 11%. For the sample, actives were picked, then their nearest neighbours and some compounds at random.

Target: Isocitrate dehydrogenase [NADP] cytoplasmic (Homo sapiens) (UniProt O75874)
Experiment: PubChem AID 624101;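 further: 0% = DMSO and 100% = no enzyme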
Details: IDH1 R132H reductase, diaphorase/resazurin fluorescence, 60 min; at 10 µM; active compounds read high

Sequence of Isocitrate dehydrogenase [NADP] cytoplasmic (Homo sapiens) (O75874 whole entry R132H): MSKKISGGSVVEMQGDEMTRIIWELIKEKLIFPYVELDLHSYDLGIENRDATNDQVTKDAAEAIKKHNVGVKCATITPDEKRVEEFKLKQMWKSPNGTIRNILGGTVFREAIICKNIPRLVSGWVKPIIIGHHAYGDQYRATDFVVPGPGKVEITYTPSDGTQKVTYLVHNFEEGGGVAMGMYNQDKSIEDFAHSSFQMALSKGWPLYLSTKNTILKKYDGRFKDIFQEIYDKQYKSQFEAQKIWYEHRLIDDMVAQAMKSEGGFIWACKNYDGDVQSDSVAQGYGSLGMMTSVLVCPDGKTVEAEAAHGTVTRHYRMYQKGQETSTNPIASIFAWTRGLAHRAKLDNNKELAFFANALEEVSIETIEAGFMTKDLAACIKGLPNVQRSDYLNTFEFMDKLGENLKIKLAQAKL

Row | Structure (SMILES) | inhibition
1 | CCNC(=O)C[C@@H]1CC[C@H](NC(=O)NC2CCCCC2)[C@H](CO)O1 | 0.102% (inactive)
2 | COc1cccc(-c2cn(CC[C@H]3CC[C@H](NC(=O)CN(C)C)[C@H](CO)O3)nn2)c1 | -0.376% (inactive)
3 | CO[C@@H]1CN(C)C(=O)c2cc(NC(=O)C3CCOCC3)ccc2OC[C@H](C)N(Cc2cccnc2)C[C@H]1C | -0.057% (inactive)
4 | CO[C@H]1CN(C)C(=O)c2cc(NS(=O)(=O)c3ccc(C)cc3)ccc2OC[C@H](C)NC[C@H]1C | 0.218% (inactive)
5 | O=C(N[C@H]1CC[C@@H](CCNS(=O)(=O)c2ccc(Cl)cc2)O[C@H]1CO)c1cccc(F)c1 | -0.0045% (inactive)
6 | CN1CCN(C(=O)C[C@H]2C[C@H]3c4cc(NC(=O)Nc5ccccc5F)ccc4O[C@H]3[C@H](CO)O2)CC1 | -0.523% (inactive)
7 | O=C(C[C@H]1C=C[C@@H](NC(=O)Nc2cc(F)ccc2F)[C@@H](CO)O1)NCc1ccc2c(c1)OCO2 | -0.0695% (inactive)
8 | CC(=O)N(C)C[C@H]1Oc2cc(-c3ccc(C)cc3)ccc2S(=O)(=O)N([C@@H](C)CO)C[C@@H]1C | 5.52% (inactive)
9 | O=C(C[C@@H]1C[C@@H]2c3cc(NC(=O)Cc4ccncc4)ccc3O[C@@H]2[C@H](CO)O1)NCc1cccc(F)c1 | 0% (inactive)
10 | O=C(N[C@H]1CC[C@H](CCNS(=O)(=O)c2ccc(F)cc2)O[C@H]1CO)C1CCC1 | -0.096% (inactive)
11 | C/C=C/c1cnc2c(c1)C(=O)N([C@H](C)CO)C[C@H](C)[C@H](CN(C)C(=O)c1cccc(F)c1)O2 | 0.473% (inactive)
12 | O=C(NCC[C@@H]1CC[C@H](NS(=O)(=O)c2cccc(F)c2)[C@H](CO)O1)c1cnccn1 | -0.0355% (inactive)
13 | COc1cccc(CNC(=O)c2cc3c(c(-c4cccc(-c5ccc(C#N)cc5)c4)n2)[C@@H](CCO)N([S@](=O)C(C)(C)C)C3)c1 | 0.432% (inactive)
14 | CO[C@@H]1CN(C)C(=O)c2ccc(NC(=O)Nc3ccccc3)cc2OC[C@@H](C)N(C(=O)Nc2c(C)noc2C)C[C@@H]1C | -0.183% (inactive)
15 | CO[C@H]1CN(C)C(=O)c2ccc(NC(=O)C3CCC3)cc2OC[C@@H](C)N(Cc2ccccn2)C[C@H]1C | 0.331% (inactive)
16 | COCC(=O)Nc1ccc2c(c1)OC[C@H](C)N(C(=O)c1cnccn1)C[C@@H](C)[C@H](OC)CN(C)C2=O | 0.439% (inactive)
17 | CO[C@@H]1CN(C)C(=O)c2ccc(NS(=O)(=O)c3cccc(C)c3)cc2OC[C@@H](C)NC[C@H]1C | -0.0525% (inactive)
18 | C[C@H](NC(=O)N(C)C[C@@H]1OCc2ccccc2-c2ccccc2C(=O)N([C@H](C)CO)C[C@@H]1C)c1ccccc1 | -1.38% (inactive)
19 | COCC(=O)Nc1ccc2c(c1)OC[C@@H](C)N(C(=O)c1ccncc1)C[C@@H](C)[C@@H](OC)CN(C)C2=O | -0.0035% (inactive)
20 | O=C(C[C@@H]1CC[C@H](NS(=O)(=O)c2cccc(F)c2)[C@H](CO)O1)N1CCCCC1 | 0.0905% (inactive)

Row | Structure (SMILES) | inhibition
21 | O=C(NCC[C@@H]1CC[C@@H](NS(=O)(=O)c2cccc(F)c2)[C@H](CO)O1)C1CC1 | 0.164% (inactive)
22 | CO[C@@H]1CN(C)C(=O)c2cc(NC(=O)C3CC3)ccc2OC[C@@H](C)N(C(=O)c2ccncc2)C[C@H]1C | 0.284% (inactive)
23 | COc1cccc(C(=O)Nc2ccc3c(c2)OC[C@H](C)NC[C@H](C)[C@H](OC)CN(C)C3=O)c1 | -0.351% (inactive)
24 | COCc1cn(CC[C@H]2CC[C@@H](NC(=O)Nc3ccc(OC)cc3)[C@@H](CO)O2)nn1 | 0.176% (inactive)
25 | O=C(NCC[C@H]1CC[C@H](NC(=O)C2CC2)[C@@H](CO)O1)c1cc(Cl)cc(Cl)c1 | -0.0835% (inactive)
26 | COc1ccc(-c2cn(CC[C@H]3CC[C@@H](N)[C@H](CO)O3)nn2)cc1 | 0.0195% (inactive)
27 | Cc1ccc(S(=O)(=O)NCC[C@H]2CC[C@H](NC(=O)c3ccccn3)[C@@H](CO)O2)cc1 | -0.44% (inactive)
28 | CO[C@H]1CN(C)C(=O)c2ccc(NC(=O)c3nc4ccccc4s3)cc2OC[C@@H](C)N(Cc2cncnc2)C[C@H]1C | -1.03% (inactive)
29 | O=C(C[C@H]1CC[C@H](NC(=O)C2CCC2)[C@@H](CO)O1)Nc1nccs1 | 0.192% (inactive)
30 | O=C(N[C@H]1C=C[C@@H](CC(=O)N2CCCCC2)O[C@@H]1CO)c1ccc2c(c1)OCO2 | -0.0205% (inactive)
31 | CO[C@@H]1CN(C)C(=O)c2cc(NC(=O)C3CC3)ccc2OC[C@@H](C)N(Cc2ccc(F)cc2)C[C@@H]1C | -0.084% (inactive)
32 | CO[C@@H](CN(C)C(=O)c1cnccn1)[C@@H](C)CN([C@@H](C)CO)S(=O)(=O)c1ccc(Cl)cc1 | 0.106% (inactive)
33 | CS(=O)(=O)Nc1ccc2c(c1)[C@H]1C[C@H](CC(=O)NCc3ccc(Cl)cc3)O[C@@H](CO)[C@H]1O2 | -0.335% (inactive)
34 | Cc1ccc(S(=O)(=O)NCC[C@H]2CC[C@@H](NS(=O)(=O)c3ccccc3Cl)[C@H](CO)O2)cc1 | 0.263% (inactive)
35 | O=C(C[C@@H]1CC[C@@H](NC(=O)C2CCOCC2)[C@H](CO)O1)Nc1ccc(-c2ccccc2)cc1 | 0.222% (inactive)
36 | C[C@@H]1CN([C@H](C)CO)S(=O)(=O)c2ccc(-c3ccncc3)cc2O[C@@H]1CN(C)C(=O)CN(C)C | 0.556% (inactive)
37 | C[C@@H]1CN([C@H](C)CO)C(=O)c2cc(-c3ccc(C(=O)N(C)C)cc3)cnc2O[C@H]1CN(C)C(=O)C1CC1 | -0.906% (inactive)
38 | Cc1ccc(-c2cc(C(F)(F)F)n3nc(C(=O)NCCN4CCOCC4)c(Cl)c3n2)cc1 | -0.63% (inactive)
39 | CCC(=O)Nc1ccc2c(c1)C(=O)N(C)C[C@H](OC)[C@H](C)CN(C(=O)c1ccccc1F)[C@@H](C)CO2 | -0.083% (inactive)
40 | CCCNC(=O)Nc1ccc2c(c1)C(=O)N(C)C[C@@H](OC)[C@@H](C)CN(C)[C@@H](C)CO2 | -0.291% (inactive)
